PubChem BioAssay (NCATS)
Inconclusive results are not listed. Unmarked numbers belong to inactive results. The call rests on the fitted dose curve; in most records, active means well fitted inhibition curve with a large enough effect; inconclusive means small, poorly fitted or top-dose-only effect; inactive means no such curve, though single readings can be large or run the other way. Where a SMILES comes first, the peptide text is derived from it. [ ]: non-standard residue; d: D form. ξ: configuration not given here. ξPhe(βξ-Me) = CC(c1ccccc1)C(N)C(=O)O; GABA = NCCCC(=O)O

Each molecule was assayed on Zika virus NS2B-NS3 protease (linked construct) (assay: Primary screen NINDS Rhodamine qHTS for Zika virus inhibitors (AID 1347160; further: nearly all actives have a fitted effect of over 55% in size)). Conditions: purified NS2B-NS3 protease, Rhodamine110 substrate fluorescence; series mostly up to 57.1 µM; activity change, negative = inhibition: at the top concentration.
Outline: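 Purified NS2B-NS3 protease with the NS2B hydrophilic domain joined by a flexible linker (25 nM) in 10 mM Tris-HCl pH 8.0, 0.01% Tween 20, preincubated 15 min at RT with compound; Rhodamine110 peptide substrate 1.5 µM; fluorescence change over 15 min; 4-parameter Hill fit.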
On the % scale 0 is the no-effect control and ±100 the full control effect.

Row | Structure (SMILES) | activity change, negative = inhibition
1 | CC(C)c1ccc(CC(=O)N2CCC[C@@H](c3cccc(OC(C)(C)C(=O)O)c3)C2)cc1 | -24.2%
2 | CC(C)CC1NC(=O)C(C(C)c2ccccc2)NC(=O)C(C(C)C)NC(=O)C(C)NC(=O)CCCNC(=O)C(Cc2c[nH]c3ccccc23)NC(=O)C(C)NC1=O (stereo not drawn) (cyclo([GABA]AV[ξPhe(βξ-Me)]LAW); configuration not given here) | -18% [at 15.1 µM]
3 | CCOc1ccc(C(Nc2ccccn2)c2ccc3ccc(C)nc3c2O)cc1C (stereo unspecified) | 24.2%
4 | COC1CCCC/C(C)=C/C2C=C(C)C(C)C3C(CC(C)C)NC(=O)C23C(=O)C1 (stereo unspecified) | -8.97% [at 33.1 µM]
5 | COc1cc(C(O)C(CO)Oc2ccc(CCCO[C@@H]3O[C@@H](C)[C@H](O)[C@@H](O)[C@H]3O)cc2OC)ccc1O (stereo partly specified) | -23.8% [at 33.1 µM]
6 | COc1c(C)c(C(=O)c2ccc(N)c(C(=O)O)c2)n2ccccc12 | -3.48%
7 | CC1=C(CC(=O)O)c2cc(F)ccc2C1=Cc1ccc(S(C)(=O)=O)cc1 | 19.3%
8 | CN1C(=O)c2ccccc2NC(=O)[C@]12O[C@@H]2c1cccc(O)c1 | -12%
9 | CC1CC(O)C2(C)C(C(=O)O)=CCCC2C1(C)CCc1ccoc1 (stereo unspecified) | -17.6% [at 33.1 µM]
10 | CC1(C)C(=O)C(C)(C)c2cc(C(=O)Nc3ccc(C(=O)O)cc3)ccc21 | -4.75%
11 | CC1=C(C)C(=O)OC(C(C)C2C(O)CC3C4C5OC5C5(O)CC(OC6OC(CO)C(O)C(O)C6O)CC(O)C5(C)C4CCC32C)C1 (stereo unspecified) | 36.3% [at 15.1 µM]
